In the library only some 2.9% were active in any assay of this set; here they are far more common.
A549 viability = A549 cytotoxicity, counter-screen for Nrf2 inhibitors; A549 ARE-Fluc cells, CellTiter-Fluor viability, 18-24 h; 390,000 compounds, 0.16% hits; AID 504648; Potency, µM (titrated, usually from 46 µM), without a hit: top-dose activity change, negative = cytotoxicity, usual class: inhibitors; also: % is scaled to controls: 0 for no effect and ±100 for the full control effect
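A549 ARE_Fluc cells in 5% FBS OPTI-MEM were exposed to compounds in concentration-response for 18-24 h at 37 deg C. Viability was read by CellTiter-Fluor fluorescence (Ex 405/Em 525) after 30 min, before the luciferase read.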
Nrf2 inh = blocks Nrf2 signaling; A549 ARE-Fluc reporter, luciferase luminescence, 18-24 h; Potency, µM (doses to about 46 µM), for the others: top-dose activity change, negative = inhibition, actives largely listed as inhibitors; 360,000 compounds, 2.1% hits; also: % is scaled to controls: 0 for no effect and ±100 for the full control effect; nearly all actives have a fitted effect of over 60% in size
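A549 ARE_Fluc cells, 5000/well, 5% FBS OPTI-MEM; compounds in dose-response, 18-24 h at 37 °C/5% CO2; CellTiter-Fluor viability read (Ex 405/Em 525), then BugLite luciferase luminescence = Nrf2 activity.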
Nrf2 activator = Nrf2 pathway activation; Potency, µM (highest dose often 46.1 µM), for inactives: at the top dose activation, most hits filed as activators; AREc32 ARE-luciferase reporter (MCF7-derived line), luminescence, 24 h; 410,000 compounds, 0.31% hits; also: % of control where 0% means no effect; nearly all actives have a fitted effect of over 65% in size
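Luminescent ARE reporter assay in AREc32_Fluc cells: overnight plating at 37 deg C, 24 hr compound incubation, Steady-Glo added, 30 min RT before reading.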
ATXN2 expr inh = reduces ATXN2 reporter expression in HEK-293 cells | HEK-293 ATXN2-luciferase reporter, luminescence, 24 h | Potency, µM (top dose mostly 57 µM), for inactives: at the top dose activity change, negative = inhibition, actives largely listed as inhibitors | 360,000 compounds, 0.72% hits | AID 1745845; also: % is scaled to controls: 0 for no effect and ±100 for the full control effect; nearly all actives have a fitted effect of over 55% in size
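ATXN2-luciferase reporter cells (luciferase flanked by upstream and downstream ATXN2 gene portions) were treated 24 h at 37 °C with compounds at up to 57 uM. SteadyGlo luminescence gave expression; GF-AFC fluorescence gave viability.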
ATXN viability = reduces viability in counter-screen for ATXN expression inhibitors. S2 cells (HEK-293 line with an ATXN2-luciferase reporter) viability, CellTiter-Fluor protease fluorescence, 24 h. Potency, µM (doses to about 56.7 µM), hits mostly cytotoxic. 400,000 compounds, 0.49% hits; also: nearly all actives have a fitted effect of over 40% in size
Active calls of the source: *; i = inactive; ? = inconclusive; . = no result given; ! = not confirmed by another sample; [ ] = dose if it differs, or a comment. Calls follow the shape of the dose curve; as a rule, active = well fitted curve in the direction sought with a large enough effect; inconclusive = small, poorly fitted or top-dose-only effect, or another doubt; inactive = no such curve, though single readings can be large; an effect the other way counts as inactive or inconclusive. Potency is read from the fitted curve at half-maximal effect.

SMILES | A549 viability | Nrf2 inh | Nrf2 activator | ATXN2 expr inh | ATXN viability
COC(=O)C1=C(c2ccc(F)cc2OCc2ccccc2)C[C@@H]2CC[C@H]1N2C(=O)NCc1ccc(C(F)(F)F)cc1 | -9% | 18µM* | 5% | -19% | i
O=C1Nc2ccccc2/C1=C/c1cnc[nH]1 | 6% | 7.3µM* | 4% | ? | i
CCN(CC)CCc1c[nH]c2ccccc12 | . | . | . | 25%[222 µM] | i
CC(=O)c1cn(CCCOc2ccccc2)c2ccccc12 | -15% | 21µM* | 6% | . | ?
COC(=O)C1=C(c2ccc(F)cc2OCc2ccccc2)C[C@@H]2CC[C@H]1N2C(=O)NCc1ccccc1 | ? | 16µM* | 1% | ? | ?
COC(=O)C1=C(c2ccccc2OCc2ccccc2)C[C@@H]2CC[C@H]1N2C(=O)NCc1ccc(C(F)(F)F)cc1 | -13% | 16µM* | -1% | -6% | ?
O=C(N/N=C/c1cc(Br)c(Br)s1)c1ccncc1 | -11% | 18µM* | 0% | ? | ?
CN1C2CCC1/C(=C/c1ccccn1)C(=O)/C2=C\c1ccccn1 | 7.3µM* | 5.8µM* | -3% | ? | ?
CCO[C@H]1O[C@@H]2OC3(C)CC[C@H]4[C@H](C)CC[C@@H]([C@H]1C)[C@@]24OO3 | . | . | . | -8% | i
Fc1ccc(CCNCc2ccc(Cl)c(Cl)c2)cc1 | ? | 12µM* | 0% | ? | ?
COc1cccc(/C=C/c2nc(S(=O)(=O)c3ccccc3)c(N3CCC(C(N)=O)CC3)o2)c1 | . | . | 4% | . | ?
CCOC(=O)[C@]12Cc3cc(Cl)ccc3[C@H]1N(C1CCCCC1)C(=O)c1ccccc12 | . | . | -3% | 3.2µM* | 3.5µM*
COC(=O)C1=C(c2ccc(F)cc2OCc2ccccc2)C[C@@H]2CC[C@H]1N2C(=O)NCc1ccc2c(c1)OCO2 | -17% | 18µM* | 0% | -23% | ?
Cc1nn(-c2nccs2)c2c1C(=O)CC(C)(C)C2Br (stereo not drawn) | 4% | ? | 3% | ? | i
NC1(c2ccccc2)CCCCC1 | . | . | . | ? | i
COc1ccc(NC(=O)Cn2c3ccccc3c3nc4n(c(=O)c32)CCS4)cc1 | -8% | ? | 3% | -17% | i
C=CCn1c(O)c(C=Nc2ccc(N(CC)CC)cc2)c(=O)[nH]c1=O | -11% | 3.3µM* | 5% | -12% | i
Cc1ccc(N2CCN(C(=O)C3CCC(CNS(=O)(=O)c4ccc(Br)s4)CC3)CC2C)cc1 (stereo not drawn) | 1% | 9.2µM* | 4% | -18% | i
CC(C)n1c(=O)c(C=Nc2cccc([N+](=O)[O-])c2)c(O)n(CCc2ccccc2)c1=O | -19% | -16% | 11µM* | -21% | i
C[C@@H]1CNC(=O)c2c(C(=O)Nc3ccc(CNC(=O)OC(C)(C)C)cc3)ncn21 | . | . | 0% | ? | ?
CN(C)[C@@H]1C(=O)C(C(N)=O)=C(O)[C@@]2(O)C(=O)C3=C(O)c4c(O)ccc(Cl)c4[C@@](C)(O)C3C[C@@H]12 (stereo partly drawn) | ? | 23µM* | -1% | ? | i
CCOc1cccc(CC(=O)NCc2ccc3c(c2)CCN3C(=O)c2cccc(C)c2)c1OCC | -22% | 21µM* | 0% | ? | 28µM*
CC(C)(C)CC(C)(C)c1ccc(O)cc1 | . | . | . | ? | 35µM*!
Cn1ncnc2c(=O)n(C)c(=O)nc1-2 | 0.46µM* | 0.18µM* | -5% | 3.5µM* | 4.5µM*
Cc1cccc(-n2c(/C=C/c3ccc([N+](=O)[O-])o3)nc3ccccc3c2=O)c1 | ? | 4% | ? | 14µM* | ?
SMILES | A549 viability | Nrf2 inh | Nrf2 activator | ATXN2 expr inh | ATXN viability
CN(C)C(=O)Oc1cccc([N+](C)(C)C)c1 | -1% | 6.5µM*! | 1% | 6% | i
COC(=O)C1=C(c2ccccc2OCc2ccccc2)C[C@@H]2CC[C@H]1N2C(=O)NCc1ccccc1 | 3% | ? | 2% | ? | ?
Cc1nc2ccccc2c(=O)n1-c1ccccc1Cl | . | . | . | -26%[116 µM] | ?
O=c1c2ccccc2nc(/C=C/c2ccc([N+](=O)[O-])o2)n1-c1ccc(O)cc1 | ? | ? | ? | 13µM* | 10µM*
Cc1cc2c(C(C)C)c(O)c(O)c(C=O)c2c(O)c1-c1c(C)cc2c(C(C)C)c(O)c(O)c(C=O)c2c1O | . | . | . | ? | 25µM*
CC1Cc2cc(S(=O)(=O)N(Cc3ccccc3)C(C)C)ccc2N1C(=O)C1CCC1 (stereo not drawn) | 1% | ? | 8% | -15% | i
COC(=O)C1=C(c2ccc(F)cc2OCc2ccccc2)C[C@@H]2CC[C@H]1N2C(=O)NC1CCN(Cc2ccccc2)CC1 | ? | -18% | -5% | ? | 14µM*
CC12CC[C@H]3[C@@H](CCC4(O)C[C@H](O)CCC34/C=N/NC(=O)c3ccccc3Cl)C1(O)CCC2C1=CC(=O)OC1 (stereo partly drawn) | 3% | -22% | 0% | -11% | i
COc1cccc(-c2nnc3n(Cc4ccccc4Cl)c(=O)c4ccccc4n23)c1O | 7% | -1% | 3% | -32% | ?
CCN1C[C@@]2(COC)CC[C@H](O)[C@@]34[C@@H]2C[C@@H]([C@@H]13)[C@]1(O)C[C@@H](OC)C2C[C@H]4[C@H]1[C@H]2OC(C)=O | . | . | . | . | i
Cc1c(P(=S)(c2ccccc2)c2ccccc2)[n+]2ccccc2n1CCc1ccccc1 | -27% | ? | 0% | ? | ?
CCN[C@H](C)Cc1cccc(C(F)(F)F)c1 | . | . | . | 12%[116 µM] | i
O=C1NC[C@H](CCCCN2C[C@H](Cc3ccccc3)N(CC3CCCCC3)C(=O)C2=O)N(CCC2CCCCC2)C1=O | . | . | -3% | -2% | ?
C/C(=N\NC(N)=S)C12CC3CC(CC(C3)C1)C2 | ? | 29% | 3% | ? | 16µM*
Cc1c(N=Nc2c(O)n(Cc3ccccc3)c(=O)[nH]c2=O)c(=O)n(-c2ccccc2)n1C | 16µM* | 5.2µM* | 0% | ? | i
CCCc1c(-c2ccccc2F)ncn1CCc1ccccc1OC | . | . | -1% | ? | ?
Nc1ccccc1C(=O)OCC(O)CO (stereo not drawn) | . | . | . | 7% | i
COC(=O)C1=C(c2ccccc2OCc2ccccc2)C[C@@H]2CC[C@H]1N2C(=O)NCc1cccc(C(F)(F)F)c1 | -16% | 16µM* | -1% | -21% | ?
COC(=O)c1ccc(CN2CCN(Cc3ccccc3)CC2)cc1 | 10% | . | 0% | -10% | i
CC[C@H]1OC(=O)C[C@@H](O)[C@H](C)[C@@H](O[C@@H]2O[C@H](C)[C@@H](O[C@H]3C[C@@](C)(O)[C@@H](O)[C@H](C)O3)[C@H](N(C)C)[C@H]2O)[C@@H](CC=O)C[C@@H](C)C(=O)/C=C/C(C)=C/[C@@H]1CO[C@@H]1O[C@H](C)[C@@H](O)[C@@H](OC)[C@H]1OC | -2% | 3% | -1% | 0% | i
COc1cccc2c1C(=O)c1c(O)c3c(c(O)c1C2=O)CC(O)(C(C)=NO)CC3OC1CC(N)C(O)C(C)O1 (stereo not drawn) | ? | -13% | -1% | 1.6µM* | ?
CC(=O)OCC12CC(OC(=O)CC(C)C)C(C)=CC1OC1C(O)C(OC(C)=O)C2(C)C12CO2 (stereo not drawn) | . | 0.021µM* | -2% | -71% | ?
O=C(Nc1ccc(OC(F)(F)F)cc1)Oc1ccccc1N1CCCCC1 | -2% | 12% | 7% | . | ?
